# Measurements as given in PubChem BioAssay (Tox21).
# Results filed as inconclusive are left out. A call without a number means that no potency is given here. Active and inactive are the calls of the source. Calls come from the whole dose curve; as a rule, active = well fitted cell-killing curve with a large enough effect in the repeat runs; inconclusive = weak or mixed curves, or effect the other way; inactive = flat fitted curve, though single readings scatter.
# Test: qHTS RealTime-Glo MT Cell Viability Assay in HEK293 cells - 32 hour (AID 1224868); note: top concentration of the series differs between compounds; nearly all actives have a fitted effect of over 50% in size
# Conditions: RealTime-Glo luminescence; series mostly up to 76.8 µM
# Excerpt: National Center for Advancing Translational Sciences [NCATS]
# NIH Chemical Genomics Center [NCGC]
# U.S. Environmental Protection Agency [EPA]
# National Institutes of Environmental Health Sciences [NIEHS]
# National Toxicology Program [NTP]
# U.S. Food and Drug Administration [FDA]
# Measure of cell viability is critical in the cell-base assay. Analysis of cell viability is necessary for the characterization of cell responses to cytotoxic drugs and environmental stress. A RealTime-Glo MT Cell Viability Assay to monitor cell viability in real time of continues cell culture during 40 hours of compound treatment was used to screen Tox21 10K library compounds in Hek293 cells. The RealTime-Glo MT Cell Viability Assay is a nonlytic, homogeneous, bioluminescent method to measure cell viability in real time using a simple, plate-based method. The assay involves adding NanoLuc luciferase and a cell-permeant prosubstrate to cells in culture. Viable cells reduce the proprietary prosubstrate to generate a substrate for NanoLuc luciferase. This substrate diffuses from cells into the surrounding culture medium, where it is rapidly used by the NanoLuc Enzyme to produce a luminescent signal. The signal correlates with the number of viable cells, making the assay well suited for cytotoxicity studies.
# Tox21 Assay Protocol Summary:
# The mixture of Hek293 cell suspension and reagents were dispensed at 600cells/6 ul/well in 1536-well tissue culture treated black solid bottom plates using a Multidrop dispenser. After the assay plates were incubated at a 37 C/5% CO2 incubator for 5 hours, 23 nL of compounds dissolved in DMSO, positive and negative controls was transferred to the assay plate by a pintool work station. The plates were incubated at 37 C for 40 hours. The luminescence intensity were measured at 0h, 8h, 16h, 24h, 32h and 40h time points using ViewLux plate reader during compound treatment.
SMILES,Potency,"activity change, negative = cytotoxic"
CCN1CCCC(OC(=O)C(c2ccccc2)c2ccccc2)C1 (stereo not given),inactive,
CC(C)(C)C(=O)/C=C/c1ccc(Cl)cc1,inactive,
Oc1cc(O)c2c(c1)O[C@H](c1ccc(O)c(O)c1)[C@H](O)C2,inactive,
Nc1[nH]c(=O)ncc1F,inactive,
OC[C@H]1O[C@@H]2O[C@H]3[C@H](O)[C@@H](O)[C@@H](O[C@H]4[C@H](O)[C@@H](O)[C@@H](O[C@H]5[C@H](O)[C@@H](O)[C@@H](O[C@H]6[C@H](O)[C@@H](O)[C@@H](O[C@H]7[C@H](O)[C@@H](O)[C@@H](O[C@H]8[C@H](O)[C@@H](O)[C@@H](O[C@H]9[C@H](O)[C@@H](O)[C@@H](O[C@H]1[C@H](O)[C@H]2O)O[C@@H]9CO)O[C@@H]8CO)O[C@@H]7CO)O[C@@H]6CO)O[C@@H]5CO)O[C@@H]4CO)O[C@@H]3CO,inactive,
CCCC(=O)O[C@]1(C(=O)CCl)[C@@H](C)C[C@H]2[C@@H]3CCC4=CC(=O)C=C[C@]4(C)[C@@]3(F)C(=O)C[C@@]21C,inactive,
Cc1ccc(Nc2ccc(O)c3c2C(=O)c2ccccc2C3=O)cc1,inactive,
Nc1ccn(C2CO[C@H](CO)O2)c(=O)n1 (stereo not given in full),inactive,
CCn1cc(C(=O)O)c(=O)c2cc(F)c(N3CCN(C)CC3)cc21,,4.88% [at 15.8 µM] (inactive)
CCCCCC[C@@H](CCC)C(=O)O,inactive,
CCC(C)OC(=O)N1CCCCC1CCO (stereo not given),inactive,
O=S(=O)(c1cccc2cnccc12)N1CCCNCC1,inactive,
CCOC(=O)Cn1c(=O)sc2cccc(Cl)c21,inactive,
CCC(=O)Nc1cccc(N)c1,inactive,
Oc1ccc2c(c1)OC[C@@H](N1CCC(O)(c3ccc(F)cc3)CC1)[C@H]2O,inactive,
COc1cc(CCC(C)=O)ccc1O,inactive,
COC(=O)C1=C(C)NC(C)=C(C(=O)OCC(C)=O)C1c1ccccc1[N+](=O)[O-] (stereo not given),inactive,
CCCCCCCCC=O,inactive,
CCCCCN(CCCCC)C(=O)C(CCC(=O)O)NC(=O)c1ccc(Cl)c(Cl)c1 (stereo not given),inactive,
Cc1ccc(N)cc1[N+](=O)[O-],inactive,

SMILES,Potency,"activity change, negative = cytotoxic"
Cc1cc(C)c(NC(=O)CN(CC(=O)O)CC(=O)O)c(C)c1Br,inactive,
C=C[Si](OC)(OC)OC,inactive,
Cc1ccccc1Br,inactive,
OC1OC[C@@H](O)[C@H](O)[C@H]1O (stereo not given in full),inactive,
C=CCOCC(O)CS(=O)(=O)O (stereo not given),inactive,
COC(=O)c1ccc(C(=O)OC)c(C(=O)OC)c1,inactive,
C=CC(=O)N1CCOCC1,inactive,
CC1CCN(CCCC(=O)c2ccc(F)cc2)CC1,inactive,
CCCCCCCCCCCCCCC,inactive,
CCCC(C)C(=O)O (stereo not given),inactive,
CC(C)=CC(=O)O,inactive,
CC(CCO)CCCC(C)(C)O (stereo not given),inactive,
CC(=O)OC(C)(C)C,inactive,
O=C(CCOCCOCCOCCOCCC(=O)Nc1c(I)cc(I)c(C(=O)O)c1I)Nc1c(I)cc(I)c(C(=O)O)c1I,inactive,
COc1cccc(OC)c1,inactive,
CC(O)CN(CCCN(C)C)CCCN(C)C (stereo not given),inactive,
CCC(=O)/C=C/c1ccc(OC)cc1,inactive,
CNc1ncnc2nc[nH]c12,inactive,
COc1cccc(Br)c1,inactive,
NCCNC(=O)c1ccc(Cl)cn1,inactive,
